HUVEC tox IL1B: cytotoxicity in IL-1B stimulated HUVEC, primary screen, cytotoxicity control for IL-1B NFkB translocation project, imaging, Hoechst nuclear count, IL-1B stimulus. HUVEC cell count loss. cell count reduction, % at 2 µM. actives 0.41% (n = 94,000);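 active = cell count reduction more than 3 SD above the screen-wide mean, cut at about 70% in these data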
MRP-1 activ: H69AR viability gain despite doxorubicin, primary screen, MRP-1 activator project, H69AR cells, CellTiter-Glo | viability rescue | viability increase, % at 10 µM | actives 0.61% (n = 140,000);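 active = viability gain under doxorubicin at or above a set limit, the compound median plus 3 SD, cut at about 4.7% in these data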;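 note: MRP-1 overexpressing cells given doxorubicin 25 µM after compound pretreatment; 18-22 h compound pretreatment then 72 h with doxorubicin before readout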
NFkB transloc inh: inhibitors of IL-1B driven NFkB p65 nuclear import, primary screen, imaging, HUVEC, IL-1B stimulus, high-content imaging; inhibition, % at 2 µM; actives 0.43% (n = 94,000); AID 796, 2007; HUVEC IL-1B NFkB p65 nuclear translocation imaging;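 active = inhibition above about 30% together with a positive call from visual inspection of the well image, limit read from the data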;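 note: nuclear over cytoplasmic p65 intensity ratio measured by imaging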
MRP reversal: reversal of MRP1-mediated doxorubicin resistance, primary screen, H69AR cells, doxorubicin co-treatment. AID 602, 2007. actives 0.04% (n = 85,000). H69AR cells + 2 uM doxorubicin, CellTiter-Glo, 72 h. differential viability (reversal), % at 10 µM;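 active = viability drop by adding the cancer drug above about 55%, with treated viability meeting a 40% cutoff, limit read from the data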;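 note: larger differential means the compound sensitizes cells more to doxorubicin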
sdo1 growth: growth rescue of sdo1-depleted yeast, primary screen, S. cerevisiae, bone marrow failure model; S. cerevisiae sdo1-depleted JHY4D growth rescue, OD600 30 h; stronger effect = higher value; pdr5 snq2 efflux-pump mutant strain; z-score at 10 µM; actives 0.21% (n = 140,000);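 active = z-score above 3 at both the 24 hr and the 30 hr optical density reads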
NFkB transloc pot: enhancers of NFkB p65 translocation in HUVEC – imaging, IL-1B stimulus, high-content imaging, primary screen; HUVEC IL-1B NFkB p65 nuclear translocation imaging; activation, % at 2 µM; actives 0.3% (n = 94,000); AID 819, 2007;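 active = activation above 40%, about the mean plus 3 SD, also judged a hit on visual image review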;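 note: percent activation is computed from the nuclear over cytoplasmic p65 intensity ratio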
Numbers stand for hits. Shown are actives, neighbours in structure and some others; about 1.4% of the full set was active somewhere.

Results for CCOC(=O)CCc1c(C)nc2ncnn2c1C ?
HUVEC tox IL1B: inactive; MRP-1 activ: inactive; NFkB transloc inh: inactive; MRP reversal: inactive; sdo1 growth: inactive; NFkB transloc pot: inactive

How did CCc1ccc(/C=C2\Oc3cc(OS(C)(=O)=O)ccc3C2=O)cc1 do in these assays?
MRP-1 activ: inactive; sdo1 growth: inactive

How did Cc1cccc(C)c1OCc1nnc(NC(=O)CSc2ccc(Cl)cc2)s1 do in these assays?
MRP-1 activ: inactive; sdo1 growth: inactive

Results for Cc1onc(-c2ccccc2Cl)c1C(=O)Nc1nnc(-c2ccc(F)cc2)s1 ?
HUVEC tox IL1B: inactive; MRP-1 activ: inactive; NFkB transloc inh: inactive; sdo1 growth: inactive; NFkB transloc pot: inactive

Results for CCOC(=O)c1cccc(Nc2nc(C)cc(C)n2)c1 ?
HUVEC tox IL1B: 83; MRP-1 activ: inactive; NFkB transloc inh: inactive; MRP reversal: inactive; sdo1 growth: inactive; NFkB transloc pot: inactive

What do the screens show for `CCCOc1ccc(OCCSc2ncccn2)cc1`?
HUVEC tox IL1B: inactive; MRP-1 activ: inactive; NFkB transloc inh: inactive; MRP reversal: inactive; sdo1 growth: inactive; NFkB transloc pot: 44

Results for O=C1/C(=C\c2ccco2)SC(=S)N1c1ccccc1 ?
MRP-1 activ: 4.7; sdo1 growth: inactive

Results for COC(=O)c1c[nH]n2c(=O)cc(C)nc12 ?
HUVEC tox IL1B: inactive; MRP-1 activ: inactive; NFkB transloc inh: 47; MRP reversal: inactive; sdo1 growth: inactive; NFkB transloc pot: inactive

Results for Fc1ccc(N2CCN(c3ncnc4c3nnn4Cc3ccccc3Cl)CC2)cc1 ?
HUVEC tox IL1B: inactive; MRP-1 activ: 5.0; NFkB transloc inh: inactive; MRP reversal: inactive; sdo1 growth: inactive; NFkB transloc pot: inactive

What do the screens show for `Cc1c(/C(O)=C2/C(=O)C(=O)N(CCN3CCOCC3)C2c2ccco2)cnn1-c1ccccc1` (stereo not given)?
MRP reversal: inactive

What do the screens show for `O=C(CCC1CCCC1)N1CCC(N2CCCCCC2)CC1`?
MRP-1 activ: inactive; sdo1 growth: inactive

How did Cc1nc(-c2ccccc2)sc1C(=O)CSc1ccc(F)cc1 do in these assays?
HUVEC tox IL1B: inactive; MRP-1 activ: inactive; NFkB transloc inh: 36; sdo1 growth: inactive; NFkB transloc pot: inactive

Results for COc1ccc(NC(=O)COC(=O)c2c3c(nc4ccccc24)CCCC3)cc1Cl ?
HUVEC tox IL1B: inactive; MRP-1 activ: 5.3; NFkB transloc inh: inactive; sdo1 growth: inactive; NFkB transloc pot: inactive

What do the screens show for `O=C(NCCOC(=O)c1ccncc1)c1ccccc1`?
HUVEC tox IL1B: inactive; MRP-1 activ: inactive; NFkB transloc inh: inactive; MRP reversal: inactive; sdo1 growth: inactive; NFkB transloc pot: inactive

What do the screens show for `O=C(Nc1ccccc1)OCCNC(=O)c1ccccc1`?
HUVEC tox IL1B: inactive; MRP-1 activ: inactive; NFkB transloc inh: inactive; MRP reversal: inactive; sdo1 growth: inactive; NFkB transloc pot: 40

Results for c1cnc(N2CCN(c3ncnc4c3oc3ccccc34)CC2)nc1 ?
MRP reversal: inactive

How did O=C(COC(=O)c1ccccc1F)c1ccc(-n2nncc2-c2ccco2)cc1 do in these assays?
HUVEC tox IL1B: inactive; MRP-1 activ: inactive; NFkB transloc inh: inactive; MRP reversal: inactive; sdo1 growth: inactive; NFkB transloc pot: 41.6

Results for CCOC(=O)C1CCCN(Cc2cc(Br)c(OC)cc2OC)C1 (stereo not given) ?
HUVEC tox IL1B: 84; MRP-1 activ: inactive; NFkB transloc inh: 98; MRP reversal: inactive; sdo1 growth: inactive; NFkB transloc pot: inactive

How did CCOC(=O)c1[nH]c2ccc(F)cc2c1NC(=O)CN1CCc2cc(OC)c(OC)cc2C1 do in these assays?
HUVEC tox IL1B: inactive; MRP-1 activ: inactive; NFkB transloc inh: inactive; MRP reversal: inactive; sdo1 growth: inactive; NFkB transloc pot: 48

What do the screens show for `CN1CCN(C(=O)c2cn(C)c3ccc(S(=O)(=O)N(C)C4CCCCC4)cc3c2=O)CC1`?
HUVEC tox IL1B: inactive; MRP-1 activ: inactive; NFkB transloc inh: inactive; MRP reversal: inactive; sdo1 growth: inactive; NFkB transloc pot: inactive

Results for N#Cc1nc(COc2ccc(Br)cc2)oc1N1CCCC1 ?
HUVEC tox IL1B: inactive; MRP-1 activ: 7.3; NFkB transloc inh: inactive; MRP reversal: inactive; sdo1 growth: inactive; NFkB transloc pot: inactive

What do the screens show for `COC(=O)c1nc2cc(C)ccn2c1F`?
MRP-1 activ: inactive; sdo1 growth: inactive

How did CSc1nsc(SC)c1C(=O)N1CCN(S(=O)(=O)c2ccc(C)cc2)C1C(C)C (stereo not given) do in these assays?
HUVEC tox IL1B: inactive; MRP-1 activ: inactive; NFkB transloc inh: inactive; MRP reversal: inactive; sdo1 growth: inactive; NFkB transloc pot: inactive

Results for CCOC(=O)CNC(=O)CSc1nnc(SCC(=O)NCC(=O)OCC)s1 ?
HUVEC tox IL1B: inactive; MRP-1 activ: inactive; NFkB transloc inh: inactive; MRP reversal: inactive; sdo1 growth: inactive; NFkB transloc pot: 54

Results for Cc1ccc(-c2c(C(=O)NCc3ccc(F)cc3)oc(=O)c3ccccc23)cc1 ?
MRP-1 activ: inactive; sdo1 growth: inactive

What do the screens show for `CC(C)N(CCc1ccncc1)C(=O)Nc1ccc(Cl)c(Cl)c1`?
HUVEC tox IL1B: inactive; MRP-1 activ: inactive; NFkB transloc inh: inactive; MRP reversal: inactive; sdo1 growth: inactive; NFkB transloc pot: 43

What do the screens show for `COC(=O)c1sc2nc3c(cc2c1N)C(=O)CC(C)(C)C3`?
HUVEC tox IL1B: inactive; MRP-1 activ: inactive; NFkB transloc inh: inactive; MRP reversal: inactive; sdo1 growth: inactive; NFkB transloc pot: inconclusive

What do the screens show for `Cn1c(/C=N/c2nc3ccccc3[nH]2)nc2ccccc21`?
HUVEC tox IL1B: inactive; MRP-1 activ: inactive; NFkB transloc inh: inactive; MRP reversal: inactive; sdo1 growth: inactive; NFkB transloc pot: inactive

What do the screens show for `COc1ccccc1NC(C)=O`?
MRP-1 activ: inactive; MRP reversal: inactive; sdo1 growth: inactive

Results for COc1ccc(N(CCCN2C(=O)c3cccc4cccc(c34)C2=O)C(=O)c2cccs2)cc1 ?
MRP-1 activ: inactive; sdo1 growth: inactive

What do the screens show for `CCCCCCOC(=O)c1ccc(NC(=O)c2cc(OC)c(OC)c(OC)c2Br)cc1`?
HUVEC tox IL1B: inactive; MRP-1 activ: 4.9; NFkB transloc inh: inactive; sdo1 growth: inactive; NFkB transloc pot: inactive

Results for COC(=O)c1c[nH]n2c(=O)c(Cl)c(C)nc12 ?
MRP-1 activ: inactive; sdo1 growth: inactive

Assay outcomes: PubChem BioAssay, several laboratories
